{"source": "PubChem BioAssay AID1851", "about": "(National Center for Advancing Translational Sciences (NCATS), 2009)", "note": "Out of some 16,000 compounds screened, about 4,000 (25%) were called active. About 26% were inconclusive and are not listed. Calls come from the whole dose curve; as a rule, active = well fitted curve in the direction sought with a large enough effect; inconclusive = small, poorly fitted or top-dose-only effect, or effect the other way; inactive = no such curve, though single readings can be large or run the other way. Only a sample is shown. % is set by controls: 0 for no effect and ±100 for the full control effect."}
{"biological_target": "Cytochrome P450 2C9 (Homo sapiens) (UniProt P11712)", "sequence (P11712 whole entry, looked up)": "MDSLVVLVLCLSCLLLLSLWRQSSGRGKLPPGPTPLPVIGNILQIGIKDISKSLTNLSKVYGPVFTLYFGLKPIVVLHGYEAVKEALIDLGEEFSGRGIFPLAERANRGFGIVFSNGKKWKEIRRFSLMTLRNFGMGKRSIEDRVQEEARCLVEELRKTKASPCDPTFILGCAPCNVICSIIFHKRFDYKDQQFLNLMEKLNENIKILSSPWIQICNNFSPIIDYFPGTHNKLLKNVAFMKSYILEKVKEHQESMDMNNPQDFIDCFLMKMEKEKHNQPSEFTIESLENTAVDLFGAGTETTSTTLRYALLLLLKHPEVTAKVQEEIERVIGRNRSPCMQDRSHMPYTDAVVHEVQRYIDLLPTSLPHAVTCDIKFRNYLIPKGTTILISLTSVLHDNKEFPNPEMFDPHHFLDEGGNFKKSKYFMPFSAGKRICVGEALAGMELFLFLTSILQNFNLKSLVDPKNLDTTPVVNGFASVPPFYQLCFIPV", "experiment": "Cytochrome panel assay with activity outcomes", "conditions": "recombinant CYP, pro-luciferin dealkylation, luminescence, p450-cyp2c9; series mostly up to 57.1 µM"}
{"smiles": "O=C(NC(N1CCCC1)C(Cl)(Cl)Cl)c1ccccc1", "note": "(configuration not stated)", "AC50": "inactive"}
{"smiles": "O=C(CCN1C(=O)S/C(=C\\c2ccccc2)C1=O)Nc1ccc(S(=O)(=O)Nc2nccs2)cc1", "AC50": "1.58 µM (active)"}
{"smiles": "CCN1CNC(=S)N(c2cc(C)ccc2C)C1", "AC50": "inactive"}
{"smiles": "CCCC(=O)N1CCN(c2ccc(NC(=O)c3ccc(OCC)c([N+](=O)[O-])c3)cc2)CC1", "AC50": "inactive"}
{"smiles": "CS(=O)(=O)N1CCC2(CCN(C(=O)Nc3cccc(F)c3)CC2)CC1", "AC50": "inactive"}
{"smiles": "Cc1ccc([N+](=O)[O-])cc1NC(=S)NC(=O)CC(C)(C)C", "AC50": "2.24 µM (active)"}
{"smiles": "COc1ccccc1NC(=O)[C@H](COCc1ccccc1)NC(=O)OC(C)(C)C", "AC50": "7.94 µM (active)"}
{"smiles": "Cc1ccccc1C(=O)N1CCN(c2ccc([N+](=O)[O-])c(N3CCOCC3)c2)CC1", "AC50": "5.01 µM (active)"}
{"smiles": "C[C@@H]1C(=O)N(C)C(=O)c2nc[nH]c21", "AC50": "inactive"}
{"smiles": "C[C@@H]1CCc2cc(F)cc3c(=O)c(C(=O)O)cn1c23", "activity, negative = inhibition": "17.9% [at 25.6 µM] (inactive)"}
{"smiles": "NC(=O)c1csc(-c2ccc(CO)o2)n1", "activity, negative = inhibition": "6.84% [at 11.4 µM] (inactive)"}
{"smiles": "Cn1ccc2cc3c(cc21)CCN3C(=O)Nc1cccnc1", "AC50": "inactive"}
{"smiles": "O=C(Nc1nnc(COc2ccc(Cl)cc2)s1)c1ccc([N+](=O)[O-])cc1", "AC50": "inactive"}
{"smiles": "CS(=O)(=O)Nc1cccc(-c2cncnc2Nc2ccccc2)c1", "activity, negative = inhibition": "-11.4% [at 2.29 µM] (inactive)"}
{"smiles": "CN1CCN(c2ccc([N+](=O)[O-])cc2S(=O)(=O)N2CCOCC2)CC1", "AC50": "inactive"}
{"smiles": "O=C(Nc1cccc(F)c1)N1CC2(CCN(C(=O)c3csnn3)CC2)C1", "AC50": "inactive"}
{"smiles": "O=C1c2ccccc2C(=O)C1c1ccccc1", "AC50": "inactive"}
{"smiles": "Cc1[nH]c2c(C)ccc(C)c2c1CC(=O)O", "activity, negative = inhibition": "-16.5% [at 11.4 µM] (inactive)"}
{"smiles": "COc1cc(Cl)c(CC(=O)c2c[nH]c3ccccc23)cc1OC", "activity, negative = inhibition": "-14.5% [at 11.4 µM] (inactive)"}
{"smiles": "CCOc1ccc(CC(C(N)=O)C(N)=O)cc1CN(C)C", "AC50": "inactive"}
{"smiles": "OC[C@@H](O)CN1CCN(c2ccccc2)CC1", "AC50": "inactive"}
{"smiles": "COCCn1c(=O)c(-c2ccc(Cl)cc2)nc2cnc(Oc3ccccc3)nc21", "AC50": "7.94 µM (active)"}
{"smiles": "c1ccc(C2CCC(N3CCC(N4CCCCC4)CC3)CC2)cc1", "note": "(configuration not stated)", "AC50": "inactive"}
{"smiles": "O=C(Nc1cccc(F)c1)N1CCCC2(CCN(C(=O)c3cc(C(F)(F)F)cc(C(F)(F)F)c3)CC2)C1", "AC50": "inactive"}
{"smiles": "N#CCCn1c(=O)c(-c2ccc(F)cc2)nc2cnc(OCc3ccccc3)nc21", "AC50": "inactive"}
{"smiles": "Cc1ccc2c(CC(=O)OCc3cc(=O)n4c(n3)sc3ccccc34)coc2c1", "AC50": "7.94 µM (active)"}
{"smiles": "Clc1ccc2c(NCCNc3ccnc4cc(Cl)ccc34)ccnc2c1", "activity, negative = inhibition": "-3.79% [at 11.4 µM] (inactive)"}
{"smiles": "NC(=O)Cn1c(=O)n(Cc2ccco2)c(=O)c2c3c(sc21)CCCCC3", "AC50": "11.2 µM (active)"}
{"smiles": "O=C(NOC(=O)c1cc(Br)ccc1Cl)c1cccs1", "AC50": "inactive"}
{"smiles": "COC(=O)c1cccc(NC(=O)Nc2ccc(Cl)c(Cl)c2)c1", "AC50": "2.51 µM (active)"}
{"smiles": "CCN(CC)c1ccc(NC(=O)CN2CCN(c3ccccc3F)CC2)cc1", "AC50": "11.2 µM (active)"}
{"smiles": "CN1CCN(c2ncc3ncc(=O)n(CCc4ccccc4)c3n2)CC1", "AC50": "inactive"}
{"smiles": "Nc1nc(-c2cccc([N+](=O)[O-])c2)cc(-c2cc(-c3cccc([N+](=O)[O-])c3)nc(N)n2)n1", "activity, negative = inhibition": "20.9% [at 11.4 µM] (inactive)"}
{"smiles": "COc1cc(/C=C(/C#N)c2nc3ccccc3[nH]2)ccc1OCC(=O)Nc1ccccc1C", "AC50": "3.16 µM (active)"}
{"smiles": "Cc1nnc(SCc2nc(N)nc(Nc3ccccc3)n2)s1", "AC50": "10 µM (active)"}
{"smiles": "O=C(Nc1ccc2nc(SCc3ccc(Cl)cc3)sc2c1)c1ccccc1C(=O)N1CCOCC1", "AC50": "inactive"}
{"smiles": "Cc1nnc(NC(=O)CSc2ncnc3c2cnn3-c2ccccc2C)s1", "AC50": "inactive"}
{"smiles": "CN(C)S(=O)(=O)Oc1ccsc1C(=O)Nc1cccc(Cl)c1", "AC50": "8.91 µM (active)"}
{"smiles": "FC(F)(F)c1ccccc1-c1cncnc1NCc1cccs1", "activity, negative = inhibition": "-5.24% [at 2.29 µM] (inactive)"}
{"smiles": "Cc1cc(C)n2nc(-c3sccc3-n3cccc3)cc2n1", "AC50": "inactive"}
{"smiles": "CN(C)C(=O)c1ccc(-c2ccc3ncnc(N4CCOCC4)c3c2)cc1", "activity, negative = inhibition": "20.2% [at 2.29 µM] (inactive)"}
{"smiles": "O=C1c2cccc3cccc(c23)C(=O)N1CC1CCN(CC(O)COc2ccc3ccccc3c2)CC1", "note": "(configuration not stated)", "AC50": "0.891 µM (active)"}
{"smiles": "COc1ccc(-c2nc3cnc(Nc4ccccc4)nc3n(CCC#N)c2=O)cc1", "AC50": "inactive"}
{"smiles": "O=C(c1csnn1)N1CCC2(CC1)CN(c1ccccc1)C2", "AC50": "inactive"}
{"smiles": "COc1cccc(Cn2nnc3c(=O)[nH]c(C4CCCN(C(=O)c5ccccc5Cl)C4)nc32)c1", "note": "(configuration not stated)", "AC50": "5.01 µM (active)"}
{"smiles": "NC(N)=Nc1nc2ccc([N+](=O)[O-])cc2[nH]1", "activity, negative = inhibition": "9.74% [at 11.4 µM] (inactive)"}
{"smiles": "Clc1cc2c(c(CSC3=NCN(CC4CC4)CN3)c1)OCOC2", "activity, negative = inhibition": "9.58% [at 11.4 µM] (inactive)"}
{"smiles": "Cc1c(N(C)C)c(=O)n(-c2ccccc2)n1C", "AC50": "inactive"}
{"smiles": "Cc1cnc(CNc2ncncc2-c2cccc(C#N)c2)cn1", "activity, negative = inhibition": "-1.84% [at 2.29 µM] (inactive)"}
{"smiles": "NCCSS(=O)(=O)CCN", "activity, negative = inhibition": "-9.3% [at 11.4 µM] (inactive)"}
{"smiles": "CO/N=C(/C)CCC(=O)OC[C@@H]1O[C@H](C#Cc2ccccc2)C=C[C@@H]1Oc1ccc(C)cc1", "activity, negative = inhibition": "-2.9% [at 11.4 µM] (inactive)"}
{"smiles": "CC(C)=NO[C@@H](C)CN1CCCCc2nc(C)c(C)cc21", "activity, negative = inhibition": "19.8% [at 11.4 µM] (inactive)"}
{"smiles": "C[C@@]12C(=O)OC(=O)[C@@]1(C)[C@@H]1CC[C@@H]2O1", "AC50": "inactive"}
{"smiles": "CCNc1ncc2nc(-c3ccc(OC)cc3)c(=O)n(Cc3cccs3)c2n1", "AC50": "inactive"}
{"smiles": "Cc1cc(Cl)ccc1Oc1ncc(-c2ccc(Cl)cc2)cn1", "AC50": "inactive"}
{"smiles": "CCOC(=O)c1sc2nc3c(cc2c1N)COC(C)(CC)C3", "note": "(configuration not stated)", "AC50": "10 µM (active)"}
{"smiles": "CN(C)CC(CN(C)C)c1ccccn1", "activity, negative = inhibition": "-2.56% [at 11.4 µM] (inactive)"}
{"smiles": "CO[C@H]1[C@@H](OC(N)=O)[C@H](O)[C@@H](Oc2ccc3c(O)c(NC(=O)c4ccc(O)c(CC=C(C)C)c4)c(=O)oc3c2C)OC1(C)C", "AC50": "inactive"}
{"smiles": "CCN(CC)C[C@@H](O)c1ccc2ccc3ccccc3c2c1", "activity, negative = inhibition": "-3.91% [at 11.4 µM] (inactive)"}
{"smiles": "COCC(=O)N1CCC2(CC1)CN(c1ccccn1)C2", "AC50": "inactive"}
{"smiles": "CC(C)c1ccc(CN(C(=O)C2COc3ccccc3O2)C2CCS(=O)(=O)C2)cc1", "note": "(configuration not stated)", "AC50": "11.2 µM (active)"}
{"smiles": "COc1ccc([C@@H](C)c2cc3c(cc2O)OCO3)cc1", "AC50": "1.58 µM (active)"}
{"smiles": "COc1ccccc1CNc1ncncc1-c1cccc(NS(C)(=O)=O)c1", "activity, negative = inhibition": "-27.7% [at 2.29 µM] (inactive)"}
{"smiles": "Cc1ccc(Cc2cnc(NC(=O)c3cccs3)s2)cc1", "AC50": "8.91 µM (active)"}
{"smiles": "Cc1cc([N+](=O)[O-])c(C)c(Br)c1C", "activity, negative = inhibition": "20.3% [at 11.4 µM] (inactive)"}
{"smiles": "CCn1c(SCc2ccc(C(=O)Nc3nccs3)cc2)nnc1-c1ccc(NC(C)=O)cc1", "AC50": "1.78 µM (active)"}
{"smiles": "NNC(=O)CNc1cccc(Br)c1", "activity, negative = inhibition": "1.94% [at 11.4 µM] (inactive)"}
{"smiles": "c1ccc(Nc2nc(-c3cccnc3)nc3ccccc23)cc1", "activity, negative = inhibition": "-0.938% [at 2.29 µM] (inactive)"}
{"smiles": "CSc1nnnc2ccccc12", "activity, negative = inhibition": "14.9% [at 11.4 µM] (inactive)"}
{"smiles": "C/C(=N\\NC(=O)c1cccc(F)c1)c1ccc(Br)s1", "AC50": "inactive"}
{"smiles": "CC(=O)Nc1ccc(NC(=O)c2ccccc2CC[N+](=O)[O-])cc1", "AC50": "inactive"}
{"smiles": "CCOc1c(Cl)cc(C(=O)Nc2ccccc2-c2ccccc2)cc1Cl", "AC50": "2.82 µM (active)"}
{"smiles": "CCC1(C)Cc2c(sc3nnn(CC(=O)Nc4ccc(C)cc4)c(=O)c23)CO1", "note": "(configuration not stated)", "AC50": "11.2 µM (active)"}
{"smiles": "Cc1cccc(-c2c3c(=O)n(C)c(=O)n(C)c3cn2C2CCCCC2)c1", "AC50": "10 µM (active)"}
{"smiles": "COc1ccccc1CN1CCCC2(CCN(C(C)=O)CC2)C1", "AC50": "inactive"}
{"smiles": "CCN(CC)CC#CCC(C)(c1ccccc1)c1ccccc1", "AC50": "15.8 µM (active)"}
{"smiles": "O=C(O)CCCc1ccc2ccccc2c1", "activity, negative = inhibition": "-4.57% [at 11.4 µM] (inactive)"}
{"smiles": "COc1ccccc1NC(=S)NNC(=O)c1c(Cl)c(C)nn1C", "AC50": "3.55 µM (active)"}
{"smiles": "COc1ccc(Cl)cc1N=Nc1ncc[nH]1", "AC50": "inactive"}
{"smiles": "Cc1cccc(C(=O)N2CCN(c3ccc([N+](=O)[O-])c(NCc4ccco4)c3)CC2)c1", "AC50": "3.55 µM (active)"}
{"smiles": "Cc1noc(C)c1-c1nccc(NCc2cccs2)n1", "activity, negative = inhibition": "-12.6% [at 2.29 µM] (inactive)"}
{"smiles": "CCOC(=O)c1c(NC(=O)c2c(C)noc2C)sc2c1CCCCC2", "AC50": "inactive"}
{"smiles": "CCc1ccc(N(C(=O)c2ccoc2C)C(C(=O)NC2CCCC2)c2ccc(OC)cc2)cc1", "note": "(configuration not stated)", "AC50": "28.2 µM (active)"}
{"smiles": "O=C(O)c1[nH]c2c([N+](=O)[O-])cc([N+](=O)[O-])cc2c1C(=O)O", "AC50": "3.16 µM (active)"}
{"smiles": "COc1cccc(/C=N/Nc2nc(N3CCCC3)nc(N3CCCC3)n2)c1O", "AC50": "12.6 µM (active)"}
{"smiles": "Cc1noc(C)c1C(=O)N1CCC[C@@]2(CCN(Cc3cc(C(F)(F)F)cc(C(F)(F)F)c3)C2)C1", "AC50": "inactive"}
{"smiles": "Cn1c(=O)[nH]c(=O)c2c1nc(CN1CCOCC1)n2Cc1ccccc1", "AC50": "inactive"}
{"smiles": "O=c1c(-c2cccs2)nc2cncnc2n1-c1ccccc1", "AC50": "10 µM (active)"}
{"smiles": "CS(=O)(=O)Nc1cccc(-c2cncnc2Nc2ccc(F)cc2)c1", "activity, negative = inhibition": "-8.15% [at 2.29 µM] (inactive)"}
{"smiles": "Cn1cc(-c2nc3cncnc3n(-c3ccccc3)c2=O)c2ccccc21", "AC50": "inactive"}
{"smiles": "C=C[C@]1(C)C[C@H](OC(=O)CO)[C@]2(C)C3C(=O)CC[C@]3(CC[C@H]2C)[C@H](C)[C@H]1O", "note": "(some centres not stated)", "activity, negative = inhibition": "4.64% [at 11.4 µM] (inactive)"}
{"smiles": "COc1cc(C(=O)Nc2cc(C(F)(F)F)ccc2Cl)cc(OC)c1OC", "AC50": "8.91 µM (active)"}
{"smiles": "O=[N+]([O-])/C=C/c1cn(Cc2ccccc2)c2ccccc12", "AC50": "11.2 µM (active)"}
{"smiles": "COc1cccc(C(=O)N(Cc2ccccc2)Cc2cc3cc4c(cc3[nH]c2=O)OCCO4)c1", "AC50": "10 µM (active)"}
{"smiles": "O=C(COc1ccc(Br)cc1)N1CCC(c2ccccc2)C1", "note": "(configuration not stated)", "AC50": "14.1 µM (active)"}
{"smiles": "CC(C)NC[C@@H](O)COc1ccc(COCCOC(C)C)cc1", "AC50": "inactive"}
{"smiles": "O=C1c2ccccc2CCC12N=NCC2c1ccc(Cl)cc1", "note": "(configuration not stated)", "AC50": "14.1 µM (active)"}
